Reference: PubChem BioAssay (NCATS)
Records with an inconclusive call do not appear. Where a call stands in place of a potency, no number is given. Activity calls are given as the source filed them. Unless noted, calls come from the whole dose curve; as a rule, active = well fitted inhibition curve with a large enough effect; inconclusive = small, poorly fitted or top-dose-only effect; inactive = no such curve, though single readings can be large or run the other way.

Columns and labels:
[1] = qHTS assay for measurement of the activity of small molecule inhibitors on Zika virus induced Caspase-3 activity in human iPSC derived neural progenitor cells (hNPCs) (AID 1224857); note: nearly all actives have a fitted effect of over 65% in size
How it was run: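 In medium with heparin 2 ug/ml and cyclopamine 2 uM, hNPCs (350 cells/well) received compound for one hour and then Zika virus at 2 FFU/cell; caspase activity was measured by Caspase-Glo 3/7 luminescence 6 h post-infection.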

[2] = qHTS assay for measurement of the activity of small molecule inhibitors on Zika virus induced Caspase-3 activity in human astrocytoma cells (AID 1224859)
How it was run: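 A cell-based luminescent caspase-3/7 assay used SNB-19 cells infected with ZIKV (2 FFU/cell) for 6 h following 1 h compound pretreatment.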

[3] = High-throughput drug toxicity screening in the BPDCN cell line Gen2.2 (AID 1224824; call rule not given here;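 note: cells exposed to compounds for 48 h before reading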); settings: Gen2.2 BPDCN cells; at 45.8 µM (top of the series)
How it was run: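 Readout is ATP luminescence from Gen2.2 cells after two days of drug exposure in serum-containing medium at 37 °C. Values express percent activity, with vehicle defining full signal and 9.2 uM bortezomib defining zero.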

[4] = High-throughput drug toxicity screening in the BPDCN cell line Cal-1 (AID 1224825; call rule not given here); settings: Cal-1 BPDCN cell viability, qHTS; at 45.8 µM (top of the series)
How it was run: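 CellTiter-Glo luminescence after 48 h compound exposure; percent activity scaled with DMSO as 100% and bortezomib (9.2 uM final) as 0%. Cal-1 cells seeded at 500/well in RPMI, 10% FBS, no phenol red.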

[5] = qHTS Screen of the MIPE 4.0 Collection Against Ewings Sarcoma (RDES) (AID 1259252); note: potency is the fitted concentration of half-maximal effect; nearly all actives have a fitted effect of over 35% in size
How it was run: (§1)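 Log-phase cells in RPMI with 5% FBS attached for 4 h, then received compounds as a titration for 48 h at 37C, 5% CO2. Viability was read by CellTiter-Glo luminescence and normalized to DMSO and no-cell wells.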

[6] = qHTS Screen of the MIPE 4.0 Collection Against Ewings Sarcoma (TC71) (AID 1259253); note: nearly all actives have a fitted effect of over 40% in size; note: potency is the fitted concentration of half-maximal effect
How it was run: as §1

[7] = qHTS Screen of the MIPE 4.0 Collection Against Ewings Sarcoma (EW8) (AID 1259255); note: potency is the fitted concentration of half-maximal effect; nearly all actives have a fitted effect of over 35% in size
How it was run: as §1

[8] = qHTS Screen of the MIPE 4.0 Collection Against Ewings Sarcoma (TC32) (AID 1259256); note: potency is the fitted concentration of half-maximal effect; nearly all actives have a fitted effect of over 45% in size
How it was run: as §1

[9] = Immunotoxin (SS1P) sensitization/mitigation study. Vehicle arm (DMEM) (AID 1159513; call rule not given here)

CC(Cc1ccccc1)NCc1ccccc1Cl (stereo not drawn)
Potency [1]: inactive | outcome [2]: inactive

O=C(N[C@@H]1N=C(c2ccccc2F)c2cccc3c2N(CC3)C1=O)c1cc2ccccc2[nH]1
Potency [1]: inactive | outcome [2]: inactive

C[C@@H]1C[C@@H]([C@H](O)CC2CC(=O)NC(=O)C2)C(=O)[C@@H](C)C1
cell viability, % of control (lower = more cytotoxic) [3]: 19.5% | viability (% of control) [4]: 10.9% | Potency [1]: inactive | outcome [2]: inactive | Potency [5]: 418 nM (active) | Potency [6]: 235 nM (active) | Potency [7]: 148 nM (active) | Potency [8]: 132 nM (active)

CC(Cc1ccc2c(c1)OCO2)NO (stereo not drawn)
Potency [1]: inactive | outcome [2]: inactive

CC(C)(O)C(Cl)(Cl)Cl
Potency [1]: inactive | outcome [2]: inactive

CC(C)=CCN1CC[C@@]2(C)c3cc(O)ccc3C[C@@H]1[C@@H]2C
Potency [1]: inactive | outcome [2]: inactive

Clc1ccc(CSC(Cn2ccnc2)c2ccc(Cl)cc2Cl)cc1 (stereo not drawn)
Potency [1]: inactive | outcome [2]: inactive

CCOC(=O)c1ncn2c1CN(C)C(=O)c1c(I)cccc1-2
Potency [1]: inactive | outcome [2]: inactive

CC1Sc2c(C(=O)O)c(=O)c3cc(F)c(N4CCNCC4)cc3n21 (stereo not drawn)
Potency [1]: inactive | outcome [2]: inactive

CCCOC(=O)Cc1ccc(OCC(=O)N(CC)CC)c(OC)c1
Potency [1]: inactive | outcome [2]: inactive

COc1cc(N)c(Cl)cc1C(=O)NC1CN2CCC1CC2 (stereo not drawn)
Potency [1]: inactive

COC(=O)C1=CCCN(C)C1
cell viability, % of control (lower = more cytotoxic) [3]: 166% | viability (% of control) [4]: 129% | Potency [1]: inactive | outcome [2]: inactive | Potency [6]: inactive

NC(=O)c1ncn([C@@H]2O[C@H](CO)[C@@H](O)[C@H]2O)c1N
outcome [9]: inactive

COc1cc(CC(C)N)c(OC)cc1Br (stereo not drawn)
Potency [1]: inactive | outcome [2]: inactive

Cc1[nH]c(=O)c(C#N)cc1-c1ccc2nccn2c1
outcome [9]: inactive

CCC(=O)OC1(c2ccccc2)CCN(C)CC1
Potency [1]: inactive | outcome [2]: inactive
